Assay results taken from PubChem BioAssay (EPA / NIEHS).
Values joined by “and” are separate entries in the source; they are usually repeats but may differ in a detail not shown here. Equal entries are not always repeated. Inconclusive results are not listed. Active and inactive are the calls of the source. The calls were made as follows, unless noted: active = hit-call score of the fitted dose curve at least 0.9, where 1 is the maximum; inactive = score below 0.9.

How the values were obtained:
[1] = CCTE_Simmons_MITO_basal_resp_rate: CCTE's HepG2 Seahorse XF Respirometric Screening Assay at Basal Respiratory State, Simmons Lab (AID 2284001); settings: actives raise or lower the signal
Summary of the method: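 HepG2 respirometry; 7-pt titration 125 nM–100 uM final; kinetic OCR at 6 min intervals for 72 min; n=3 biological, technical singles; DMSO baseline, gain or loss fit; fenpyroximate (decrease) and 2,4-DNP (increase) controls.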

[2] = CCTE_Simmons_MITO_max_resp_rate: CCTE's HepG2 Seahorse XF Respirometric Screening Assay at Maximal Respiratory State [uncoupled], Simmons Lab (AID 2284002); settings: actives raise or lower the signal
Summary of the method: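 Maximal respiration in HepG2 cells is recorded as OCR by Seahorse XF following FCCP injection. Compounds span 125 nM–100 uM final; activity is called in either direction against DMSO.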

[3] = CCTE_Simmons_MITO_inhib_resp_rate: CCTE's HepG2 Seahorse XF Respirometric Screening Assay at Inhibited Respiratory State [full ETC block], Simmons Lab (AID 2284006); settings: actives raise or lower the signal
Summary of the method: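 Compound injected onto HepG2 cells (125 nM–100 uM final, 7 points); FCCP then rotenone/antimycin A added. Oxygen consumption read every 6 min (3 min mix, 3 min measure) for 72 min. Inhibited-state OCR fitted against DMSO.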

DIO1 (gene 1733) = test: CCTE_GLTED_hDIO1: CCTE's human Deiodinase 1 (DIO1) Inhibition Assay, Great Lakes Toxicology and Ecology Division (GLTED) Lab (AID 2283987; active = hit-call score of the fitted dose curve at least 0.9, where 1 is the maximum;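 also: isolated human DIO1 enzyme in a cell-free setup rather than cells; enzyme activity read as free iodide liberated from substrate via Sandell-Kolthoff colorimetry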)
Summary of the method: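 Cell-free hDIO1 assay, triplicate plates. Absorbance of the Sandell-Kolthoff reaction reports enzyme-liberated iodide; iodinated chemicals or nitrite, iron and thiocyanate may interfere.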

[4] = target: Nucleoli Translocation, AR (gene 367) (UniProt P10275); test: UPITT_HCI_U2OS_AR_TIF2_Nucleoli_Antagonist: University of Pittsburgh U2OS Androgen Receptor-Transcriptional Intermediary Factor 2 (AR-TIF2) Antagonism High Content Imaging Assay for Nucleoli Translocation (AID 2283997; active = hit-call score of the fitted dose curve at least 0.9, where 1 is the maximum)
Summary of the method: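 Measured quantity was AR-RFP fluorescence localized to nucleoli in engineered U2OS cells also bearing TIF2-GFP, acquired on automated high-content imagers. Primary testing used 20 uM compound; actives were confirmed in triplicate wells.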

[5] = target: Nucleoli Translocation, AR (gene 367) (UniProt P10275); test: UPITT_HCI_U2OS_AR_TIF2_Nucleoli_Agonist: University of Pittsburgh U2OS Androgen Receptor-Transcriptional Intermediary Factor 2 (AR-TIF2) Agonism High Content Imaging Assay for Nucleoli Translocation (AID 2283998; active = hit-call score of the fitted dose curve at least 0.9, where 1 is the maximum)
Summary of the method: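 Red-tagged human androgen receptor co-expressed with GFP-tagged TIF2 serves as the binding reporter. Primary testing used 20 uM final (0.2% DMSO); follow-up dose response covered 0.195 to 50 uM final (0.5% DMSO).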

[6] = target: Ratio of Nucleoli Translocation and Cytoplasm, AR (gene 367) (UniProt P10275); test: UPITT_HCI_U2OS_AR_TIF2_Nucleoli_Cytoplasm_Ratio_Agonist: University of Pittsburgh U2OS Androgen Receptor-Transcriptional Intermediary Factor 2 (AR-TIF2) Agonism High Content Imaging Assay for Ratio of Nucleoli Translocation and Cytoplasm (AID 2284000; active = hit-call score of the fitted dose curve at least 0.9, where 1 is the maximum;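 also: hits raise the red nucleolar to cytoplasm ratio above vehicle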)
Summary of the method: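 Read-out first: nucleolar-to-cytoplasm ratio of red (AR-RFP) signal, quantified by high-content imaging in U2OS cells co-expressing TIF2-GFP. Activity is scored as signal increase over DMSO. Single-point screening used 20 uM final (0.2% DMSO).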

[7] = TOX21_TR_RXR_BLA_Antagonist_Followup_viability: Viability Assessment in the Tox21 Thyroid Hormone Receptor beta Retinoid X Receptor alpha (RXRa) Antagonism Beta-lactamase (BLA) Follow-Up Assay (AID 2283979; active = hit-call score of the fitted dose curve at least 0.9, where 1 is the maximum)
Summary of the method: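 Follow-up compounds (11 concentrations, triplicate) were incubated 16 h at 37C/5% CO2 with HEK293T RXRa-bla cells seeded at 2,500/well in charcoal-stripped-serum medium. ATP content by CellTiter-Glo luminescence gave viability; curves fitted in both directions against DMSO.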

[8] = CCTE_Harrill_HTTr_Viability_DMEM_6hr: (Pilot) CCTE's 6-hour Cell Viability Assessment for the High-Throughput Transcriptomics (HTTr) Platform, in MCF-7 cells cultured in DMEM + 10% fetal bovine serum, Harrill Lab (AID 2283973)
Summary of the method: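 MCF-7 cells in DMEM + 10% FBS, eight-point dilution series, 6 h exposure. Membrane integrity by propidium iodide exclusion with high-content imaging; bidirectional fit versus DMSO.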

[9] = CCTE_Harrill_HTTr_Viability_DMEM_12hr: (Pilot) CCTE's 12-hour Cell Viability Assessment for the High-Throughput Transcriptomics (HTTr) Platform, in MCF-7 cells cultured in DMEM + 10% fetal bovine serum, Harrill Lab (AID 2283974)
Summary of the method: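 MCF-7 cells in DMEM + 10% FBS exposed 12 h to an eight-point dilution series; membrane integrity scored by propidium iodide exclusion with high-content imaging, bidirectional fitting versus DMSO.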

[10] = CCTE_Harrill_HTTr_Viability_DMEM_24hr: (Pilot) CCTE's 24-hour Cell Viability Assessment for the High-Throughput Transcriptomics (HTTr) Platform, in MCF-7 cells cultured in DMEM + 10% fetal bovine serum, Harrill Lab (AID 2283975)
Summary of the method: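 MCF-7 cells in DMEM with 10% FBS exposed for 24 hours to an eight-point dilution series. Membrane integrity by propidium iodide exclusion with high content imaging; bidirectional fit against DMSO.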

[11] = CCTE_Harrill_HTTr_Viability_PRF_DMEM_6hr: (Pilot) CCTE's 6-hour Cell Viability Assessment for the High-Throughput Transcriptomics (HTTr) Platform, in MCF-7 cells cultured phenol red-free DMEM + 10% charcoal-stripped fetal bovine serum, Harrill Lab (AID 2283976)
Summary of the method: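 MCF-7 cells in phenol red-free DMEM with 10% charcoal-stripped FBS exposed 6 hours to an eight-point dilution series. Propidium iodide exclusion imaged; curves fitted bidirectionally against DMSO.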

[12] = CCTE_Harrill_HTTr_Viability_PRF_DMEM_12hr: (Pilot) CCTE's 12-hour Cell Viability Assessment for the High-Throughput Transcriptomics (HTTr) Platform, in MCF-7 cells cultured in phenol red-free DMEM + 10% charcoal-stripped fetal bovine serum, Harrill Lab (AID 2283977)
Summary of the method: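 MCF-7 cells in phenol red-free DMEM with 10% charcoal-stripped FBS exposed 12 hours to an eight-point dilution series. Viability assessed by high-content imaging of propidium iodide exclusion; bidirectional fit versus DMSO.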

[13] = CCTE_Harrill_HTTr_Viability_PRF_DMEM_24hr: (Pilot) CCTE's 24-hour Cell Viability Assessment for the High-Throughput Transcriptomics (HTTr) Platform, in MCF-7 cells cultured in phenol red-free DMEM + 10% charcoal-stripped fetal bovine serum, Harrill Lab (AID 2283980)
Summary of the method: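 MCF-7 cells in phenol red-free DMEM with 10% charcoal-stripped FBS, eight-point dilution series, 24 h exposure. Membrane integrity by propidium iodide exclusion with high content imaging; bidirectional fit vs DMSO.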

[14] = CCTE_Harrill_HTTr_Apoptosis_DMEM_6hr: (Pilot) CCTE's 6-hour Apoptosis Assessment for the High-Throughput Transcriptomics (HTTr) Platform, in MCF-7 cells cultured in DMEM + 10% fetal bovine serum, Harrill Lab (AID 2283981)
Summary of the method: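 Caspase-3/7 activation read by high content imaging with CellEvent Caspase 3/7 Green in MCF-7 cells (DMEM + 10% FBS), 6 h after dosing; eight-point dilution series. Bidirectional fitting relative to DMSO baseline.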

[15] = CCTE_Harrill_HTTr_Apoptosis_DMEM_12hr: (Pilot) CCTE's 12-hour Apoptosis Assessment for the High-Throughput Transcriptomics (HTTr) Platform, in MCF-7 cells cultured in DMEM + 10% fetal bovine serum, Harrill Lab (AID 2283982)
Summary of the method: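 MCF-7 cells in DMEM + 10% FBS, exposed 12 h to an eight-point dilution series; caspase-3/7 activation imaged with CellEvent Green. Bidirectional fit versus DMSO.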

[16] = CCTE_Harrill_HTTr_Apoptosis_DMEM_24hr: (Pilot) CCTE's 24-hour Apoptosis Assessment for the High-Throughput Transcriptomics (HTTr) Platform, in MCF-7 cells cultured in DMEM + 10% fetal bovine serum, Harrill Lab (AID 2283983)
Summary of the method: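 MCF-7 cells in DMEM + 10% FBS, eight-point dilution series, 24 h exposure. Caspase-3/7 activation imaged by high-content imaging with CellEvent Caspase 3/7 Green. Bidirectional curve fitting against DMSO baseline.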

[17] = CCTE_Harrill_HTTr_Apoptosis_PRF_DMEM_6hr: (Pilot) CCTE's 6-hour Apoptosis Assessment for the High-Throughput Transcriptomics (HTTr) Platform, in MCF-7 cells cultured phenol red-free DMEM + 10% charcoal-stripped fetal bovine serum, Harrill Lab (AID 2283984)
Summary of the method: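 MCF-7 cells in phenol red-free DMEM + 10% charcoal-stripped FBS, eight-point dilution series, 6 h exposure. Caspase-3/7 activation imaged by high-content imaging with CellEvent Caspase 3/7 Green; bidirectional fit versus DMSO baseline.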

[18] = CCTE_Harrill_HTTr_Apoptosis_PRF_DMEM_12hr: (Pilot) CCTE's 12-hour Apoptosis Assessment for the High-Throughput Transcriptomics (HTTr) Platform, in MCF-7 cells cultured in phenol red-free DMEM + 10% charcoal-stripped fetal bovine serum, Harrill Lab (AID 2283985)
Summary of the method: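 MCF-7 cells in phenol red-free DMEM with 10% charcoal-stripped FBS, eight-point dilution series, 12 h exposure. Caspase-3/7 activation imaged by high content imaging with CellEvent Green reagent; bidirectional fit vs DMSO.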

[19] = CCTE_Harrill_HTTr_Apoptosis_PRF_DMEM_24hr: (Pilot) CCTE's 24-hour Apoptosis Assessment for the High-Throughput Transcriptomics (HTTr) Platform, in MCF-7 cells cultured in phenol red-free DMEM + 10% charcoal-stripped fetal bovine serum, Harrill Lab (AID 2283986)
Summary of the method: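 MCF-7 cells in phenol red-free DMEM with 10% charcoal-stripped FBS, exposed 24 h across an eight-point dilution series. Caspase-3/7 activation imaged with CellEvent Green by high content imaging; bidirectional fitting against DMSO.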

Measured: AC50

Chain of Ratio of Nucleoli Translocation and Cytoplasm, AR (gene 367) (P10275 whole entry, looked up): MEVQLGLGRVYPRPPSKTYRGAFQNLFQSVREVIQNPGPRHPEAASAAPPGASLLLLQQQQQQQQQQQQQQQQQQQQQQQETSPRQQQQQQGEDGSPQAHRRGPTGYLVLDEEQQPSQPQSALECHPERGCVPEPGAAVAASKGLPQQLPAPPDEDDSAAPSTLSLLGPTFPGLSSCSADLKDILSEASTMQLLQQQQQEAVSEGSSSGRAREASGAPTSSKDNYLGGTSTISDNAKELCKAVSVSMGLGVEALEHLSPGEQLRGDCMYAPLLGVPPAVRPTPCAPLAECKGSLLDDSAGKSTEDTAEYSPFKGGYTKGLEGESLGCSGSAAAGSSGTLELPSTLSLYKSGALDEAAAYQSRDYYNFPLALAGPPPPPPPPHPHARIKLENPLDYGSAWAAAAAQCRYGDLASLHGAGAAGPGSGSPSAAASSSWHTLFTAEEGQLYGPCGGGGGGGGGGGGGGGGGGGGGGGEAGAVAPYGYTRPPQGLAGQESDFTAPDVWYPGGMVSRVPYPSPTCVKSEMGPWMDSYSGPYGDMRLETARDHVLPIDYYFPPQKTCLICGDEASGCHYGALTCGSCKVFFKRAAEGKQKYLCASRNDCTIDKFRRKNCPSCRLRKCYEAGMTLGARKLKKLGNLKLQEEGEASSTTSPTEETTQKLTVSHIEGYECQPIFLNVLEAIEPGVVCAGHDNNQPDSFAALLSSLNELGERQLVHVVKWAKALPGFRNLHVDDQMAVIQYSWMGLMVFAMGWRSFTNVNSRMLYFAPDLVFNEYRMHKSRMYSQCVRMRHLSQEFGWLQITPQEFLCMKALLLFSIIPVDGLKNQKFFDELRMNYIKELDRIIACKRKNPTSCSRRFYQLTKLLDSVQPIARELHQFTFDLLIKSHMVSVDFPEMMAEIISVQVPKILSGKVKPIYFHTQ
Chain of Nucleoli Translocation, AR (gene 367) (P10275 whole entry, looked up): as above

COP(=S)(OC)Oc1nc(Cl)c(Cl)cc1Cl
inactive: [1] | [2] | [3]

N#Cc1nn(-c2c(Cl)cc(C(F)(F)F)cc2Cl)c(N)c1S(=O)C(F)(F)F (stereo unspecified)
inactive: [4] | [5] | [6] | [1] | [2] | [3]
active: DIO1 (gene 1733) 50.6 µM

CC(C)(C)c1ccc(CSc2cnn(C(C)(C)C)c(=O)c2Cl)cc1
active: [1] 0.96 µM | [2] 0.655 µM | [3] 359 nM
inactive: [7]

C=CCC1=C(C)C(OC(=O)C2C(C=C(C)C)C2(C)C)CC1=O (stereo unspecified)
active: [1] 34.7 µM and 46.9 µM | [2] 36.2 µM and 53.5 µM | [3] 26 µM and 42.3 µM

Cc1ccc(-c2c(Cl)nc(C#N)n2S(=O)(=O)N(C)C)cc1
active: DIO1 (gene 1733) 43.7 µM | [1] 0.982 µM | [2] 34 µM
inactive: [4] | [5] | [3]

CCON=C(CC)C1=C(O)CC(c2c(C)cc(C)cc2C)CC1=O (stereo unspecified)
inactive: [4]

CC1=C(C(=O)Nc2ccccc2)SCCO1
inactive: [4] | [2] | [3]

CON(C)C(=O)Nc1ccc(Cl)c(Cl)c1
active: [1] 26.8 µM
inactive: [2] | [3]

O=C(O)COc1nc(Cl)c(Cl)cc1Cl
inactive: [1] | [2] | [3]

CCNc1nc(Cl)nc(NCC)n1
inactive: [8] | [9] | [10] | [11] | [12] | [13] | [14] | [15] | [16] | [17] | [18] | [19]

N#Cc1cc(Br)c(O)c(Br)c1
inactive: [4] | [6] | [2] | [3]
active: [1] 9.69 µM

CCCC1COC(Cn2cncn2)(c2ccc(Cl)cc2Cl)O1 (stereo unspecified)
active: [5] 92.8 µM | [6] 89.2 µM | [1] 18.4 µM | [2] 33.7 µM
inactive: [8] | [9] | [10] | [11] | [12] | [13] | [14] | [15] | [16] | [17] | [18] | [19] | [3]

CC(C)Oc1cc(-n2nc(C(C)(C)C)oc2=O)c(Cl)cc1Cl
inactive: [4] | [5] | [6] | [1] | [2] | [3]

COC(=O)N(OC)c1ccccc1COc1ccn(-c2ccc(Cl)cc2)n1
active: [7] 7.9 µM | [1] 2.05 µM | [2] 1.7 µM | [3] 1690 nM
inactive: [8] | [9] | [10] | [11] | [12] | [13] | [14] | [15] | [16] | [17] | [18] | [19]

C=CCC1=C(C)[C@@H](OC(=O)[C@@H]2[C@@H](C=C(C)C)C2(C)C)CC1=O
active: [2] 47.4 µM
inactive: [3]
